{
  "source": "PubChem BioAssay AID588852",
  "about": "(The Scripps Research Institute Molecular Screening Center, 2011)",
  "note": "About 4,600 (1.3%) of roughly 360,000 compounds were called active. The sample holds actives, similar compounds and a random draw of the others, so the mix is not that of the screen. A number with no mark means an inactive call.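 Rule for the calls: active = percent inhibition above its own plate's cutoff, namely the mean of that plate's compound wells plus 3 SD; inactive = the rest.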",
  "data": [
    {"biological_target": "Muscarinic acetylcholine receptor M1 (Homo sapiens) (UniProt P11229)", "sequence (P11229 whole entry, looked up)": "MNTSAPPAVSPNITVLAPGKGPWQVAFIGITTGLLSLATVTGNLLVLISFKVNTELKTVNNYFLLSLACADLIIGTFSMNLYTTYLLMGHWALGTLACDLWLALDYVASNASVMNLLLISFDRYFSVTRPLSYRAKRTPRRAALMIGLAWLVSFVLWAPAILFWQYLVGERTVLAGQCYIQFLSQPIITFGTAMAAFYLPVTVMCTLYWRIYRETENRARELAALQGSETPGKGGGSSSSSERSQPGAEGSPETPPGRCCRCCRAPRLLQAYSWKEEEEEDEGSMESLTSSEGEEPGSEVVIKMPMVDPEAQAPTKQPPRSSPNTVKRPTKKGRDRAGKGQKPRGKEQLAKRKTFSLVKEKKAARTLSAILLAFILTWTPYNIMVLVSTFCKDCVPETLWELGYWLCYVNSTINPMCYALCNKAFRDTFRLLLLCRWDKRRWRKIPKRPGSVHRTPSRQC", "experiment": "CHRM1 blockers of acetylcholine calcium response – CHO-K1 cells, Fluo-8 calcium fluorescence, 1536-well, primary screen (AID 588852);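 note: peak over basal fluorescence ratio during 140 s after agonist addition; 0% = ACh EC80 plus DMSO and 100% = DMSO alone without agonist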", "details": "CHO-K1 hM1, Fluo-8 calcium fluorescence, ACh EC80 antagonist; at 3 µM; hits give high values", "values": [
      {"smiles": "CCC(C)Sc1nc2c(cnn2-c2ccc(F)cc2)c(=O)[nH]1", "note": "(stereo not given)", "inhibition": "-10.5%"},
      {"smiles": "COc1ccc(S(=O)(=O)N2CCN(C(=O)N(C)C)C2C)cc1", "note": "(stereo not given)", "inhibition": "-7.85%"},
      {"smiles": "COc1ccccc1N(CC(=O)Nc1c(C)n(C)n(-c2ccccc2)c1=O)S(=O)(=O)c1ccccc1", "inhibition": "-20.5%"},
      {"smiles": "CCN1/C(=C\\c2ccc3ccccc3[n+]2CC)Sc2cc(C)ccc21", "inhibition": "59% (active)"},
      {"smiles": "COc1ccc(Cc2nc3ccc(C(=O)N4CCC(N(C)C)C4)cc3o2)cc1", "note": "(stereo not given)", "inhibition": "3.18%"},
      {"smiles": "CCCCOC(=O)c1ccc(N2C(=O)CC(N3CCN(C/C=C/c4ccccc4)CC3)C2=O)cc1", "note": "(stereo not given)", "inhibition": "23.9% (active)"},
      {"smiles": "CC1(C)CC(=O)C=C(N2CCOCC2)C1", "inhibition": "-7.94%"},
      {"smiles": "CCn1cc(-c2cc(C(=O)O)on2)c(C)n1", "inhibition": "-5.04%"},
      {"smiles": "Cc1ccc([C@H]2N[C@]3(CCCN(Cc4ccccc4)C3=O)[C@H]3C(=O)N(Cc4ccccc4)C(=O)[C@@H]23)cc1", "inhibition": "-11.4%"},
      {"smiles": "Cc1nn(C)c(Cl)c1CN1CCC(Oc2ccc(C(=O)N3CCCC3)cc2)CC1", "inhibition": "8.44%"},
      {"smiles": "CN(C)CCOc1cccc(Br)c1", "inhibition": "17.3%"},
      {"smiles": "Cc1cccc(C)c1NC(=O)c1ccc(CN2CCc3ccccc3C2)cc1", "inhibition": "4.61%"},
      {"smiles": "CC(=O)Nc1cccc(-c2ccnc3c2CC(C)(C(=O)NCc2ccccc2)O3)c1", "note": "(stereo not given)", "inhibition": "-11.3%"},
      {"smiles": "CC(C)(C)C(=O)NC1CC2CCCC(C1)N2C(=O)Nc1ccccc1F", "note": "(stereo not given)", "inhibition": "-7.35%"},
      {"smiles": "Cc1cc(C)c(C)c(S(=O)(=O)Nc2cccnc2)c1C", "inhibition": "-12.2%"},
      {"smiles": "CC(=O)Nc1ccc(-c2csc(NC(=O)Nc3ccccc3)n2)cc1", "inhibition": "38.3% (active)"},
      {"smiles": "Cc1nc2ccc(C(=O)N(C)CC3CCCN(CCc4ccc(Cl)cc4)C3)cc2[nH]1", "note": "(stereo not given)", "inhibition": "17.1%"},
      {"smiles": "Cc1ccc2nc(NC(=O)CSc3nc(=O)n(CCCN(C)C)c4c3CCC4)sc2c1", "inhibition": "8.16%"},
      {"smiles": "COc1c(C)cc(C(O)c2ncc(-c3cccc(C(F)(F)F)c3)[nH]2)cc1C", "note": "(stereo not given)", "inhibition": "-5.01%"},
      {"smiles": "COc1ccc(C(=O)Oc2ccc(-c3nnco3)cc2)cc1S(=O)(=O)N1CCOCC1", "inhibition": "0.6%"},
      {"smiles": "Fc1ccc(CNCc2ccc(Br)cc2)cc1", "inhibition": "-0.53%"},
      {"smiles": "CCOC(=O)C1CCN(Cc2nnc(-c3cccc(Br)c3)o2)CC1", "inhibition": "35.9% (active)"},
      {"smiles": "CC(=O)N(Cc1cc(=O)[nH]c2ccccc12)c1ccc(C)cc1C", "inhibition": "-12.4%"},
      {"smiles": "CN(C)CCNC(=O)c1ccc(-c2cn3c(-c4ccc(Oc5ccccc5)cc4)cnc3cn2)cc1", "inhibition": "-3.33%"},
      {"smiles": "COc1ccc(C(C(=O)NC2CCCCC2)N(C(=O)Cc2c[nH]c3ccccc23)c2ccccc2)cc1OC", "note": "(stereo not given)", "inhibition": "-2.89%"}
    ]}
  ]
}
